Results reported in PubChem BioAssay AID1117361 (Southern Research Institute, 2015).
Hit rate of the full screen: of about 3,600 compounds, about 900 (25%) were called active. Not all results are given here. Entries with a potency or affinity are not part of this list. Values without a mark were called inactive. No rule for the calls is given here.

Each compound was assayed against Protein Tat (Human immunodeficiency virus type 1 group M subtype B (isolate HXB2)) (UniProt P04608) (assay: inhibitors of Tat binding to TAR RNA, dose response, counter-screen for Vif-APOBEC3G degradation inhibitor project, biochemical, fluorescence polarization, FAM-labeled TAR RNA (AID 1117361)). Conditions: outcome: dose series up to 100 µM unless noted; series mostly up to 100 µM; inhibition: at the top concentration.

Structure (SMILES)	inhibition [%]	outcome
CC1=C(C(=O)OCCOc2ccccc2)C(c2ccc(C)o2)C2=C(CC(C)(C)CC2=O)N1 (stereo not drawn)	2.05	
CCN(CC)S(=O)(=O)N1CCC(C(=O)NCC2COc3ccccc3O2)CC1 (stereo not drawn)		inactive
N/C(=N\OC(=O)COc1ccc([N+](=O)[O-])cc1)c1cccnc1		inactive
O=C(NCc1cccc(F)c1)C1CCN(S(=O)(=O)Cc2ccccc2)CC1		inactive
O=C(CSc1nnc(Cc2ccc(Cl)cc2)o1)Nc1ccccc1		inactive
CC1CCCC(NC(=O)Cn2cc3c(n2)CCCCC3)C1C (stereo not drawn)		inactive
COCCn1cc(C(=O)NCc2cccs2)c2c3ccccc3n(C)c2c1=O	12.8	
Cc1ccc2c(c1)N=C(c1ccc(Cl)cc1)CO2	11.6	
COc1ccc(NC(=O)Nc2cccs2)cc1OC	10.9	
CCOC(=O)C1CCCN(C(=O)c2ccc3c(c2)OCO3)C1 (stereo not drawn)		inactive
CCOC(=O)C1CCCN(c2c(NCCN(CC)c3ccccc3)c(=O)c2=O)C1 (stereo not drawn)	1.35	
COc1cc(C(=O)Oc2cccc(Nc3ncnc4ccccc34)c2)cc(OC)c1OC	3.41	
COc1ccc2c(c1)C1CC(C)(NC(=O)C1C(=O)c1ccccc1)O2 (stereo not drawn)	2.03	
COc1cc(/C=N/N=C2/NC(=O)C(c3ccccc3)S2)ccc1O (stereo not drawn)		inactive
COc1ccc(/C=N/N=C2/NC(=O)C(c3ccccc3)S2)c(OC)c1 (stereo not drawn)	5.41	
Cc1[nH]c2ccccc2c1C(=O)CN1C(=O)NC(C)(c2ccc(Cl)cc2Cl)C1=O (stereo not drawn)	3.41	
CCN(CC(=O)NCc1cccs1)C(=O)c1ccc([N+](=O)[O-])o1		inactive
CN(CC(=O)Nc1cccc(F)c1)C(=O)c1cc(-c2ccco2)nc2ccccc12	16.4	
COc1ccc(OC)c(NC(=O)COC(=O)c2ccc(OC)c(S(=O)(=O)N3CCOCC3)c2)c1	0.82	
Cc1cc(C)n2nc(C(=O)OCC(=O)N(C)CC(=O)Nc3ccc(F)cc3)nc2n1	10.7	
COc1ccc(-c2cc(C(=O)N(C)CC(=O)Nc3ccccc3Br)c3ccccc3n2)cc1OC		inactive
COc1ccc(C(=O)Nc2cccnc2)cc1S(=O)(=O)N1CCOCC1	6.76	
COc1cccc(NC(=O)CN(C)C(=O)CCCc2nc3ccccc3s2)c1	1	

Structure (SMILES)	inhibition [%]	outcome
CC(=NC1CCCC1)c1c(C)[nH]n(-c2nc3ccccc3s2)c1=O		inactive
c1ccc(-c2cc(-c3nnc4n3N=C(c3ccc5ccccc5c3)CS4)[nH]n2)cc1	2.03	
O=[N+]([O-])c1cccc(/C(=N/N=C/c2ccccc2Br)C23CN4CN(CN(C4)C2)C3)c1		inactive [at 50 µM]
COC(=O)c1c(NC(=O)COC(=O)c2ccc(NC(=O)CC#N)cc2)sc2c1CCCCC2	4.95	
O=C(CSc1nc2cc([N+](=O)[O-])ccc2n1-c1ccccc1)NCc1ccc2c(c1)OCO2		inactive
CCCc1ccc(-c2csc(NC(=O)Cc3cccs3)n2)cc1		inactive
COC(=O)C1=C(N)Oc2cc(C)n(Cc3cccnc3)c(=O)c2C1c1cccc(OC)c1OC (stereo not drawn)	5.41	
O=C(OCN1C(=O)c2ccccc2C1=O)C1CCCCC1	8.87	
COc1cc(-c2n[nH]c(=O)o2)cc(OC)c1OC	2.73	
COC(=O)/C(=C\Nc1ccccc1)NC(=O)c1ccc(Cl)cc1Cl	0.68	
CCOc1ccc2nc(NC(=O)CN3CCN(c4ccccn4)CC3)sc2c1	4.77	
CC1=C(C(=O)OC2CCCCC2)C(c2ccc(C)o2)C2=C(CCCC2=O)N1 (stereo not drawn)	0.68	
CCOc1ccc(N(C(C)C(=O)NC2CCCCCC2)S(C)(=O)=O)cc1 (stereo not drawn)	2.73	
CC(NC(=O)/C(C#N)=C/c1cn[nH]c1-c1ccccc1)c1ccccc1 (stereo not drawn)		inactive
CCCC[C@@H]1CNC(=S)N1CCc1cccc2ccccc12		inactive
Cc1nn(Cc2ccc(F)cc2)c(C)c1NC(=O)c1noc2c1CCc1ccccc1-2	0.68	
N=c1ccn(Cc2ccc(Cl)cc2)cc1	4.73	
C=CCc1c(C)nc(C)nc1N/N=C/c1ccc(F)cc1	1.36	
COCCNC(=S)c1ccc(OC)cc1	6.08	
CCN(CC)S(=O)(=O)c1ccc(C(=O)NCc2n[nH]c(=S)n2-c2ccccc2OC)cc1		inactive
Cc1ccc(N=Cc2nc(-c3ccco3)oc2O)cc1	10.1	
Clc1ccc2nc3ccccn3c2c1		inactive
O=C(NC1CCCCC1)n1c(=O)oc2cc(S(=O)(=O)N3CCCCC3)ccc21	3.38	

Structure (SMILES)	inhibition [%]	outcome
CC(C)Cn1c(N)c(C(=O)NCc2cccs2)c2nc3ccccc3nc21		inactive
COC(=O)c1ccc(-n2nnnc2SCC(=O)Nc2cc(OC)ccc2OC)cc1	9.55	
CCOC(=O)N1CCC(N2Cc3cccc(C(=O)Nc4cc(F)ccc4F)c3C2=O)CC1	4.73	
CC1(C)CC(=O)C=C(Nc2ccccc2NC(=O)c2cnccn2)C1	19.6	
CCC(C)NS(=O)(=O)c1ccc(NS(=O)(=O)c2ccc(F)cc2)cc1 (stereo not drawn)		inactive
O=C(CCc1c[nH]c2ccccc12)N1CCN(c2ccc(O)cc2)CC1		inactive
CC(C)CN1C(=O)c2ccc(C(=O)Nc3ccc(O)cc3C(=O)O)cc2C1=O		inactive
COC(=O)c1c(NC(=O)CC2NCCNC2=O)sc2c1CCCC2 (stereo not drawn)		inactive
Cc1nn(CC(=O)Nc2ccccn2)c(C)c1Br		inactive
CCOCCCNC(=O)C1CCN(S(=O)(=O)CC)CC1	3.67	
CCOC(=O)C(C)N1C(=O)S/C(=C\c2ccc(-c3ccccc3C(=O)O)o2)C1=O (stereo not drawn)	28.4	
COc1cc(C(=O)Nc2cccc(-c3nc4ncccc4o3)c2C)cc(OC)c1OC	4.73	
CCC1(C(N)=O)CC2C=CC1C2 (stereo not drawn)		inactive
CCOC(=O)C(C)Sc1nnc2n1C(C)(C)Cc1ccccc1-2 (stereo not drawn)	0.68	
O=S1(=O)CCC(N2CCOCC2)C1 (stereo not drawn)	2.7	
CCOC(=O)/C=C1\SC(C)C(=O)N1CC(=O)N(CCC#N)c1ccccc1 (stereo not drawn)		inactive
COc1ccc(C2=NO[C@@H]3C(=O)N(c4ccc(C)cc4C)C(=O)[C@H]23)cc1OC	12.3	
COc1ccc(OC)c(-n2cnnn2)c1	7.43	
CC(C)(C)NC(=O)C1N(c2cccnc2)C(=O)C2C(C(=O)Nc3ccccc3F)C3(C)C=CC21O3 (stereo not drawn)	16.2	
COc1ccc(OC)c(NC(=O)CSc2nnc(C)n2Cc2ccccc2)c1		inactive
O=C(NCCN1CCOCC1)c1cc(-c2ccc(Br)cc2)on1	0.68	
Cc1cc(SCC(=O)NCCCN2CCCC2=O)nc2ccccc12		inactive
